Source: PubChem
In the library only some 2.4% were active in any assay of this set; here they are far more common.
D2 ag-1 = activates the human D2 dopamine receptor. AID 624465. activation, % (test concentration not listed). P14416. DiscoveRx PathHunter D2 beta-arrestin, luminescence, 90 min; 100% = 57 uM dopamine signal. hit rate 0.084% among 360,000; in the data active means activation above about 40%; inconclusive means between about 15% and that limit
Target sequence (P14416 whole entry, looked up): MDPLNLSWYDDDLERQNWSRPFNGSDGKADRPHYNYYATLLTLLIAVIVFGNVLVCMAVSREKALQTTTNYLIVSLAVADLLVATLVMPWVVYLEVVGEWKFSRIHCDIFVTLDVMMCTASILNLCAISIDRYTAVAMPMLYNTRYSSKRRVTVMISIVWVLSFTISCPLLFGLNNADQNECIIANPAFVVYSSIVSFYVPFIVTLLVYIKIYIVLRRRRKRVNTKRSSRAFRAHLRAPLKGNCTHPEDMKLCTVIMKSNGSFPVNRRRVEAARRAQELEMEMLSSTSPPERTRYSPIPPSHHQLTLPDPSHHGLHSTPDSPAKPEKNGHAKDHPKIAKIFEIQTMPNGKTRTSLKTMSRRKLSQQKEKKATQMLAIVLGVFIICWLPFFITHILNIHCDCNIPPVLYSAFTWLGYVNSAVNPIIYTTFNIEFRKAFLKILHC
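DiscoveRx PathHunter D2 beta-arrestin cells (2,100/well) attached overnight, then compound-stimulated 90 min at 37 C in HBSS/10 mM HEPES/0.1% Tween-20 buffer; beta-galactosidase complementation read by luminescence after 1 h at ambient temperature. Dopamine 57 uM final (EC100) as control.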
D2 antagonist = antagonists of human D2 dopamine receptor; hit rate 2% among 340,000; inhibition, % at 10 µM; AID 485344; HEK293 TREx D2 cells, calcium flux, dopamine EC80; P14416; in the data active means inhibition above about 30%; inactive means below that, where a call was filed; further: 0% is about no effect
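Antagonism is scored as inhibition of an EC80 dopamine-evoked calcium signal in a force-coupled, tetracycline-inducible HEK293 T-REx D2 line, with compound present 180 s before agonist.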
D2 ag-2 = D2 dopamine receptor (human) agonism. activation, % at 2 µM. P14416. HEK293 T-REx D2 cells, calcium flux agonist mode. AID 485358. hit rate 0.53% among 340,000;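 active means activation over 3 SD above normal in the single-dose calcium agonist read, cut at about 30% in these data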; further: 0% is about no effect
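In this primary screen, compounds producing a positive calcium signal within 180 s of addition to tetracycline-induced, force-coupled HEK293 Trex D2 cells are flagged; cells are dye-loaded with a no-wash calcium kit beforehand.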
D2 PAM-1 = positive allosteric modulators of human D2 dopamine receptor | potentiation, % (test concentration not listed) | P14416 | hit rate 0.23% among 360,000 | AID 624464 | DiscoveRx D2 beta-arrestin cells, luminescence, 90 min; 100% = 57 uM dopamine signal; in the data active means potentiation above about 50%; inconclusive means mostly about 30% to 49%
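D2 cells co-treated with compound plus 50 nM dopamine (EC20) for 90 min at 37 deg C to detect potentiation. Beta-arrestin recruitment was read as enzyme-fragment luminescence after 1 h at ambient temperature. Full response was set by 57 uM dopamine.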
D2 PAM-2 = positive allosteric modulators of human D2 dopamine receptor | P14416 | HEK293 T-REx D2, calcium flux, EC20 dopamine potentiation | potentiation, % at 10 µM | hit rate 0.34% among 340,000 | AID 485347;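 active means potentiation over 3 SD above the plate norm, cut at about 30% in these data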; further: 0% is about no effect
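Tetracycline-induced Hek293 Trex D2 cells, force-coupled to calcium, loaded with no-wash calcium dye. Compound added with 180 s kinetic read for agonism, then EC20 dopamine and a further 180 s read for potentiation.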
The depositor's hits bear a star; ! = not confirmed by another sample.

O=C(Cc1cccs1)Nc1cc(S(=O)(=O)N2CCCCC2)ccc1Cl was read as D2 ag-1 0, D2 antagonist -17, D2 ag-2 1, D2 PAM-1 0 and D2 PAM-2 77*.
For COc1ccc(C2CNC(=O)C2)cc1OC1CCCC1 (stereo unspecified) the results were D2 ag-1 -4, D2 antagonist 71*!, D2 ag-2 70*!, D2 PAM-1 -2 and D2 PAM-2 -4.
`COc1ccc(CNC(=O)Cc2c(C)c3c(cc(C)c4c(C)c(C)oc43)oc2=O)cc1` gave D2 ag-2 0 and D2 PAM-2 -3.
Screening CCO/C=C1\SC(=S)N(c2ccc(Cl)cc2)C1=O returned D2 ag-1 -5, D2 antagonist -8, D2 ag-2 0, D2 PAM-1 -9 and D2 PAM-2 4.
For CC(=O)Nc1ccc(NC(=O)C(C)OC(=O)CCC2CCCC2)cc1 (stereo unspecified) the results were D2 ag-1 -3, D2 antagonist 30*, D2 ag-2 1, D2 PAM-1 6 and D2 PAM-2 -3.
N#Cc1c(-c2ccc(F)cc2)cc(-c2cccnc2)nc1N was read as D2 ag-1 0 and D2 PAM-1 2.
`COc1ccc(NC(=O)c2cc(S(=O)(=O)N3CCOCC3)cn2C)c(OC)c1` gave D2 ag-1 2, D2 antagonist 41*, D2 ag-2 1, D2 PAM-1 -2 and D2 PAM-2 -7.
CSCCC(NC(=O)c1ccccc1)C(=O)NC1CC1 (stereo unspecified) was read as D2 ag-1 -3, D2 antagonist 11, D2 ag-2 0, D2 PAM-1 -16 and D2 PAM-2 -1.
`CCOc1ccc(NC(=O)c2nnn(-c3ccc(F)c(Cl)c3)c2C)cc1` gave D2 ag-2 1 and D2 PAM-2 3.
Screening CC(C)(C)c1ccc(C2=NC(C)(C)N(CC(=O)Nc3ccc(F)c(F)c3)C2=O)cc1 returned D2 ag-2 0 and D2 PAM-2 6.
For O=S(=O)(c1ccccc1)N1CCN(CC2CC3C=CC2C3)CC1 (stereo unspecified) the results were D2 ag-1 -4, D2 antagonist 0, D2 ag-2 -1, D2 PAM-1 -9 and D2 PAM-2 -2.
`O=C(NCC(O)c1ccc([N+](=O)[O-])cc1)Nc1ccccc1` (stereo unspecified) gave D2 ag-1 -3, D2 antagonist 6, D2 ag-2 0, D2 PAM-1 -12 and D2 PAM-2 0.
Screening CCOC(=O)C1CCN(CC(=O)Nc2c(C(=O)OC)[nH]c3ccccc23)CC1 returned D2 antagonist 49*, D2 ag-2 35* and D2 PAM-2 -8.
`COC(=O)CCC(=O)OC1(C)C(=O)C=C2C=C(C3CC3)N(Cc3ccc4c(c3)OCO4)C=C2C1=O` (stereo unspecified) gave D2 ag-1 9, D2 antagonist -5, D2 ag-2 0, D2 PAM-1 73* and D2 PAM-2 19.
For CCN(CC)c1ccc(NC2=C(Cl)C(=O)c3ccccc3C2=O)cc1 the results were D2 ag-1 10, D2 antagonist 13, D2 ag-2 0, D2 PAM-1 60* and D2 PAM-2 1.
For Cc1nn(-c2ccc(Cl)cc2)c2sc(C(=O)N3CCN(c4ccccn4)CC3)cc12 the results were D2 ag-1 1, D2 antagonist 1, D2 ag-2 -1, D2 PAM-1 -7 and D2 PAM-2 32*.
For COc1ccc(S(=O)(=O)NCC2CCCN(C(=O)c3ccco3)C2)cc1 (stereo unspecified) the results were D2 ag-1 -7, D2 antagonist 32*, D2 ag-2 -1, D2 PAM-1 -14 and D2 PAM-2 -8.
Screening COc1ccc(Nc2nc(C(=O)N3CCc4cc(OC)c(OC)cc4C3)cs2)cc1 returned D2 ag-1 10, D2 antagonist 22, D2 ag-2 -2, D2 PAM-1 4 and D2 PAM-2 -1.
`CCc1ccc(CNC(=O)c2sc3ncccc3c2-n2c(C)ccc2C)cc1` gave D2 ag-2 7 and D2 PAM-2 1.
For Cc1ccc(C)c(-c2nnc(NC(=O)Cc3ccc(F)cc3)o2)c1 the results were D2 ag-1 0, D2 antagonist 11, D2 ag-2 0, D2 PAM-1 -14 and D2 PAM-2 -24.
[N-]=C=C1C(=O)NC(=O)C([n+]2ccc(-c3ccncc3)cc2)C1c1ccccc1C(F)(F)F (stereo unspecified) was read as D2 ag-1 7, D2 antagonist 35*, D2 ag-2 -1, D2 PAM-1 5 and D2 PAM-2 3.
